The source of these data is PubChem BioAssay.

Values joined by “and” are separate entries in the source; they are usually repeats but may differ in a detail not shown here. Identical values can stand only once. For some of these results: Entries with a potency or affinity are not part of this list. Active and inactive are the calls of the source. Unless noted, how the calls were made is not given here.

Test [1] is described as follows: P. berghei load reduction in hepatocytes – cell-based, HepG2, luciferase luminescence, HepG2 viability, primary screen (AID 624349; in the data active means parasite load remaining mostly below about 12%, no sharp cut-off; inactive means mostly above about 10%;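 further: 100% = mean of DMSO negative control wells on the same plate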). The note with it: P. berghei liver stage in HepG2, luciferase luminescence, concentration not given here; parasite load remaining: stronger effect = lower value; viability: measured here: HepG2 viability without parasites.
Test [2] addresses 6-phosphogluconate dehydrogenase, decarboxylating (Homo sapiens) (UniProt P52209). The experiment in a line: inhibition of human phosphogluconate dehydrogenase – biochemical, recombinant enzyme, NADPH absorbance, primary screen (AID 1159550;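 active means at least 20% inhibition of 6-phosphogluconate dehydrogenase activity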). The note with it: recombinant 6PGD, NADPH absorbance 341 nm; at 10 µM; stronger effect = higher value.
Test [3] in a line: EMT-state selective cytotoxicity in co-culture – imaging, PC-3E GFP, TEM4-18 mCherry, primary screen (AID 1345086;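 active means compounds killing one labelled cell type while sparing the other, by normalised counts and ratio limits, not self-fluorescent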;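 on all read-outs here: cells exposed to compound for 72 h before imaging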;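 on red/green cell ratio (normalised): normalised mesenchymal count divided by normalised epithelial count so high means epithelial killing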). The note with it: PC-3E GFP / TEM4-18 mCherry co-culture, imaging cell counts, at 1 µM; for red/green cell ratio (normalised): actives lie on both sides.
Test [4] has as its system Aerobactin synthetase IucA (Klebsiella pneumoniae hvKP1). The experiment in a line: IucA enzyme inhibition, primary screen, biochemical, Spectrum library (AID 1346200).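 Further: 100% = wells without compound and 0% = wells lacking enzyme.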 The note with it: malachite green pyrophosphate, A620, at 8 µM, stronger effect = lower value.
The target of test [5] is Mitogen-activated protein kinase 7 (Homo sapiens) (UniProt Q13164). The experiment in a line: Gal4-ERK5 driven luciferase induction – cell-based, HTS, primary screen (AID 1508626;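 active means luciferase signal above three times the same-plate solvent-only control wells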;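 further: luciferase driven by Gal4-ERK5 fusion binding five Gal4 sites before minimal TATA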). The note with it: HeLa Gal4-ERK5 transactivation, 18 h, at 5 µM, stronger effect = higher value.
Mitogen-activated protein kinase 7 (Homo sapiens), sequence (Q13164 whole entry, looked up, the tested form may be a part): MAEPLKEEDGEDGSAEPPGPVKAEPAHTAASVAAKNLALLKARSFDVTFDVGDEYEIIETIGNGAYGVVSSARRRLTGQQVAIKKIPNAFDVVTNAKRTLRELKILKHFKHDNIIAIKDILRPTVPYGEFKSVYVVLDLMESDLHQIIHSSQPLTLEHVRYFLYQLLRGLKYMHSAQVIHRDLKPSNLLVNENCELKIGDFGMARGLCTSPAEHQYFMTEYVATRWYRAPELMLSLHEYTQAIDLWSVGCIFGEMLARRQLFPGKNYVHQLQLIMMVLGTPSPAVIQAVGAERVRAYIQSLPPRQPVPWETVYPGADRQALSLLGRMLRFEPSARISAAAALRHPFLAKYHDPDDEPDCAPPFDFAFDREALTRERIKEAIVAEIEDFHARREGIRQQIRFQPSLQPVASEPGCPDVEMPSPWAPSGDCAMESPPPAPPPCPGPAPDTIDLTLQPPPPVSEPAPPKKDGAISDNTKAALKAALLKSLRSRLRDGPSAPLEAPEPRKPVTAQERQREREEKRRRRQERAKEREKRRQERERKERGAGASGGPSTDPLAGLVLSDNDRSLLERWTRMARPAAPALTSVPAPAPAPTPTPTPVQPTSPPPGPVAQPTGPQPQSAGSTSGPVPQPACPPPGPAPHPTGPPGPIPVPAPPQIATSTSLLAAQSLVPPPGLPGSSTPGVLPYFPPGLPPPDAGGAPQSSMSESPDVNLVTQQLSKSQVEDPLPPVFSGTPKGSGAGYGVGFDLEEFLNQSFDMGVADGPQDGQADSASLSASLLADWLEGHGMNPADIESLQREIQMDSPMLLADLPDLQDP
A short description of test [6]: viability loss with induced miR-34 in A549 – imaging, A549 dox-inducible miR-34, nuclei and caspase counts, primary screen (AID 1347080;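 active means compounds whose cell count with miR-34 switched on is under 0.7 times the count with it off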). To be noted: A549 miR-34 inducible, Hoechst nuclei count, 48 h.
For test [7], the target named is NAD(+) hydrolase SARM1 (Homo sapiens) (UniProt Q6SZW1). Kind of test: blocking NAD cleavage by SARM1 SAM-TIR – cell lysate, NAD-Glo luminescence (AID 1508614;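 active means compound whose remaining NAD level is above about 45 nM, limit read from the data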). To be noted: SAM-TIR HEK293T lysate NADase, at 1 µM, stronger effect = higher value.
NAD(+) hydrolase SARM1 (Homo sapiens), sequence (Q6SZW1 whole entry, looked up): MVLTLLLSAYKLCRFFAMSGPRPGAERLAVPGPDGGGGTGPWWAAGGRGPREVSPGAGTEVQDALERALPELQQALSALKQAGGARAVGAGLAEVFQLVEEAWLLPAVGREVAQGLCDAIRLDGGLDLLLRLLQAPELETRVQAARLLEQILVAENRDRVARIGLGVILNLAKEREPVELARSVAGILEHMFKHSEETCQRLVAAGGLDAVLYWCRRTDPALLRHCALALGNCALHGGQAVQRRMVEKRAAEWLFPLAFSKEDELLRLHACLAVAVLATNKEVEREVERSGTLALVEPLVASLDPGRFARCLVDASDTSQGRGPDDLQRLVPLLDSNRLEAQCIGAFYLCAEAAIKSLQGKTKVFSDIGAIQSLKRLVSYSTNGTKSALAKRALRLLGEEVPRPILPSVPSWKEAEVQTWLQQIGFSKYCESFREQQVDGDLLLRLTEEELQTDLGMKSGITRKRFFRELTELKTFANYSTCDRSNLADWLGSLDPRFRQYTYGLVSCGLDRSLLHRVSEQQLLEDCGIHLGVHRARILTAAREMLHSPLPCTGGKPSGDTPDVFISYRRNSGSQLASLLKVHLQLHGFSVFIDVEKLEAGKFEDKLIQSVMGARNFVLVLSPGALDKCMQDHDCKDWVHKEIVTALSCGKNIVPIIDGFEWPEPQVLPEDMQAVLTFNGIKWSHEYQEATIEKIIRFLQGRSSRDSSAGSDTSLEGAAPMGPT
A short description of test [8]: blockers of polyQ-driven CASP3 activation – cell-based (AID 1583). The note with it: polyglutamine-induced caspase-3 activation, cell assay; stronger effect = higher value;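 tested at 10 µM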.
A short description of test [9]: yeast 75Q aggregation reduction – 75Q-TubU reporter (AID 1593). The note with it: Yeast 75Q polyglutamine aggregation reporter.
Test [10] can be described thus: restoration of touch response, mutant HTT neurons – whole organism, C. elegans mechanosensory neurons, N-terminal huntingtin (AID 1599). The note with it: C. elegans polyQ-huntingtin mechanosensory neurons, stronger effect = higher value.
Test [11] is described as follows: blockers of cytochrome c efflux from mitochondria – biochemical, purified mitochondria (AID 1603).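 Further: mouse liver mitochondria challenged with calcium chloride; signal normalized to the plate average as 100%.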 To be noted: stronger effect = lower value.
Test [12] is described as follows: polyglutamine aggregate formation blockers (AID 1604). To be noted: polyglutamine-induced protein aggregation inhibition assay; stronger effect = higher value; tested at 2.5 µM.
The nature of test [13]: glutamate transport activators, MN-1 cells, MN-1 cell line (AID 1612).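 Further: tested at 1 µM final; 0% = mean of DMSO vehicle wells on each plate; positive means more glutamate uptake than control and negative means less.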 The note with it: MN-1 motor neuron cells, stronger effect = higher value.
Test [14] in a line: GFP-Q80 aggregate reduction, neuronal-like cells, cell-based, NGF-treated PC12, GFPQ80 (AID 1614).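 Further: lower means fewer inclusions and 0 means no inclusions at all.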 The note with it: PC12 NGF-treated GFP-polyQ80 inclusion reduction.
Test [15] in a line: 75Q-TubH aggregate inhibition, S. cerevisiae, yeast (AID 1616). To be noted: S. cerevisiae 75Q-TubH polyglutamine aggregation suppression; stronger effect = higher value.
Test [16] in a line: compounds altering circadian rhythm period length – cell-based, LOPAC library, luminescence reporter (AID 2774).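 Further: values are relative to mean of DMSO wells on each plate.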 The note with it: circadian reporter cells, at 7 µM, actives lie on both sides.
Test [17] relates to Hepatitis C virus NS3 helicase. The experiment in a line: blockers of NS3h binding to ssDNA – biochemical, fluorescence polarization, LOPAC1280 library, primary screen (AID 687035; in the data active means inhibition above about 37%). The note with it: Purified HCV NS3 helicase, Cy5-dT15 ssDNA binding fluorescence polarization; stronger effect = higher value; concentration not given here. On the technique in general: Polarisation of emitted light reports the rotation of a fluorescent probe.

The nature of test [18]: compounds altering Cy5-DNA-NS3h complex signal – biochemical, LOPAC1280, artefact control for HCV NS3 helicase inhibitor project (AID 687037). The note with it: Cy5-DNA-NS3h complex fluorescence interference counterscreen. (In general: The purpose of a counterscreen is to sort out artefacts and off-target activity.)
Test [19] deals with Aerobactin synthetase IucA (Klebsiella pneumoniae). The experiment in a line: inhibition of K. pneumoniae IucA enzyme – biochemical, Tocris library, absorbance (AID 1345561).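 Further: 100% = enzyme without compound and 0% = no enzyme.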 To be noted: purified IucA enzyme assay, absorbance (OD) read-out; stronger effect = lower value;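 tested at 8 µM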.
Test [20] concerns Aerobactin synthetase IucA (Klebsiella pneumoniae, hypervirulent). The experiment in a line: biochemical IucA inhibition screen of LOPAC library by absorbance (AID 1346212).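 Further: 100% = no compound wells and 0% = no enzyme wells.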 The note with it: IucA enzyme assay, absorbance (OD) readout; stronger effect = lower value;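 tested at 8 µM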.
The nature of test [21]: blockers of cellular phospholipid synthesis – cell-based, LOPAC library, screen 4, primary screen (AID 1347384). The note with it: animal cells, phospholipid biosynthesis inhibition screen; at 10 µM.
The nature of test [22]: galactose survival enhancers in mitochondrial complex I cybrids – cell-based, galactose medium, ATP luminescence, primary screen (AID 1645843;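 active means z-score of at least 1.8 in each of two replicates, scored against plate mean and spread of sample wells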;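 further: positive z means more ATP and so rescue of galactose-driven cybrid death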). To be noted: complex I mutant cybrid cells, 72 h, stronger effect = higher value.
A short description of test [23]: MELAS cybrid and Rieske KO viability enhancers – cell-based, MELAS cybrids, Rieske KO mouse fibroblasts, CellTiter-Glo, primary screen (AID 1508586;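 active means mean z-score across replicates of 1.96 or higher in either the MELAS or the Rieske mutant cell line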;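 further: z relative to plate mean and SD of compound and empty wells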). The note with it: low glucose. On the technique in general: ATP-based viability assays read luminescence as a measure of living cells.
Where [24] appears, read: measured here: epithelial PC-3E GFP cell survival.
The mark [25] stands for this setting: measured here: mesenchymal TEM4-18 mCherry cell survival.
Setting [26] is: measured here: relative caspase fold change +Dox/-Dox.
Where [27] appears, read: measured here: total cells with miR-34 induction, stronger effect = lower value.
Setting [28] is: measured here: total cells without miR-34 induction.

6-phosphogluconate dehydrogenase, decarboxylating (Homo sapiens), sequence (P52209 whole entry, looked up): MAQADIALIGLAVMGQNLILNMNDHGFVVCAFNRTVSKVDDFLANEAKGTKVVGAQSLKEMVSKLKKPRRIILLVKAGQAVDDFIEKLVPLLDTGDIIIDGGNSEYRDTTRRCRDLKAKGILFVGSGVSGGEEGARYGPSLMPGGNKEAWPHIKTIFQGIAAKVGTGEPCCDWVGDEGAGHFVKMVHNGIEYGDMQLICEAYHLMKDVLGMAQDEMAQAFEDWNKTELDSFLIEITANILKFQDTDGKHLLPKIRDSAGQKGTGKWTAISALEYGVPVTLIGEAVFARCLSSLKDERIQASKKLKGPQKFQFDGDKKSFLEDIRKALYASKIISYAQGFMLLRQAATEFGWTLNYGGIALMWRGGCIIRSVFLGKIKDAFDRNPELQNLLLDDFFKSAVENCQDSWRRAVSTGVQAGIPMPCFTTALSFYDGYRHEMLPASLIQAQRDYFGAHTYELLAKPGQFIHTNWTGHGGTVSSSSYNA

As for `OC[C@@H]1CCCN2CCCC[C@H]12`, the parasite load remaining in [1] was 133% (inactive). Moreover, the viability in test [1] stood at 91.1%. The inhibition in test [2] was -5.58% (inactive). Moreover, in test [3], the red/green cell ratio (normalised) is 0.92 (inactive). The values for the normalised cell number in [3] (setting [24]) and in test [3] (setting [25]) were 0.97 and 0.89, respectively. The activity remaining in test [4] is 109% (inactive). Moreover, in test [5], the luciferase signal was 48 AU (inactive).

On to `COC1=CC23CCCN2CCc2cc4c(cc2C3C1O)OCO4` (configuration not stated), for which, in [2], the inhibition is -9.46% (inactive). Moreover, the activity remaining in test [4] is 108% (inactive).

As to `CNc1ccc(C(=O)CC(O)CCC(C)C2OC(=O)CC(O)CC(=O)CC(O)CC(O)CC(O)CC(O)CC3(O)CC(O)C(C(=O)OC)C(CC(O[C@@H]4O[C@H](C)[C@@H](O)[C@H](N)[C@@H]4O)/C=C/C=C/C=C/C=C/C=C/C=C/C=C/C2C)O3)cc1` (some centres not stated), the parasite load remaining in test [1] is 132% (inactive) and 33.6% (inactive). Further, the viability in test [1] was 90% and 101%. The inhibition in [2] was 2.08% (inactive). For the same molecule, the red/green cell ratio (normalised) in [3] is 1.39 (inactive). The normalised cell number in [3] (setting [24]) turned out to be 0.82; in test [3] (setting [25]) it was 1.14. Also, the fold change in [6] (stronger effect = lower value) was 0.878 (inactive); in test [6] (setting [26]) it was 3.37. For the same molecule, the cell count in test [6] (setting [27]) turned out to be 11000; in [6] (setting [28]), 12500. Further, the remaining NAD in test [7] was 10 nM (inactive).

Consider `COC(=O)/C(C)=C\CC12OC(C)(C)C3CC(C=C4C(=O)c5c(OC)c6c(c(CC=C(C)C)c5OC431)OC(C)(CCC=C(C)C)C=C6)C2=O` (configuration not stated), for which, in [2], the inhibition was -0.84% (inactive). The activity remaining in test [4] is 98.7% (inactive).

For the molecule `O=[N+]([O-])c1cc(O)c(O)c([N+](=O)[O-])c1`, the values for the inhibition in test [8], in test [17] and in test [2] were -6.91%, 1% (inactive) and -7.64% (inactive), respectively. The molecule also registered a score in test [9] of 1.27. The rescue above control in test [10] was -7.14. The cytochrome c release ratio in [11] worked out at 0.96. In test [12], the inhibition of aggregation worked out at 80.3%. In test [13], the glutamate uptake change is -10%. In [14], this molecule yielded an inclusion score of 2. In test [15], this molecule came in with an aggregation suppression score of 1.02. Also, the period change in test [16] was 0.035 h (inactive). For the same molecule, the fluorescence ratio (interference) in [18] was 1 (inactive). Further, the remaining activity in test [19] is 95.2% (inactive); in test [20], 97% (inactive). The activity remaining in [4] was 110% (inactive). Besides, the fold change was 1.02 (inactive) and 0.929 (inactive) in test [6] (stronger effect = lower value); 1.32 and 0.849 in [6] (setting [26]). Besides, the cell count in test [6] (setting [27]) is 9880 and 8690; in test [6] (setting [28]), 9680 and 9350. Besides, in test [21], the result was inactive. Moreover, the z-score in [22] is 0.815 (inactive) and 1.17 (inactive).

`O=C1CCCN1CC#CCN1CCCC1`: the inhibition in [8] was 17.7%; in [17] it was -4% (inactive); in test [2], -3.4% (inactive). In addition, the score in test [9] was 1.21. This molecule yielded a rescue above control in test [10] of 3.59. Moreover, the cytochrome c release ratio in test [11] was 0.97. Also, the inhibition of aggregation in [12] was found to be 79.6%. In [13], the glutamate uptake change worked out at 5.01%. The same molecule displayed an inclusion score in test [14] of 1. The aggregation suppression score in test [15] came out at 1.3. In addition, the period change in test [16] is 0.015 h (inactive). The parasite load remaining in test [1] was 75.3% (inactive) and 41.2% (inactive). Further, the viability in [1] is 88.4% and 99%. Besides, the fluorescence ratio (interference) in [18] was 0.9 (inactive). Moreover, the remaining activity was 92.7% (inactive) in test [19] and 119% (inactive) in [20]. For the same molecule, the activity remaining in test [4] is 119% (inactive). In addition, the fold change in [6] (stronger effect = lower value) was 1.1 (inactive) and 0.966 (inactive) and 0.92 (inactive); in [6] (setting [26]) it was 0.937 and 0.652 and 1.46. Also, the cell count in test [6] (setting [27]) is 11000 and 8640 and 10100; in test [6] (setting [28]) it was 10100 and 8940 and 11000. In addition, the outcome in test [21] was inactive. Moreover, the z-score in test [23] (MELAS cybrid survival, CellTiter-Glo 48 h, stronger effect = higher value) was -0.379 (inactive); in test [23] (Rieske KO mouse fibroblast survival, CellTiter-Glo 72 h), -0.277; in [22], 0.355 (inactive) and 1.75 (inactive) and 0.67 (inactive). The luciferase signal in test [5] was 44 AU (inactive).

In [9], `C[C@]12CCC3C(CC[C@]4(O)C[C@@H](O)CC[C@]34C=O)[C@@]1(O)CCC2C1=CC(=O)OC1` (some centres not stated) had a score of 1.09. In test [10], this molecule registered a rescue above control of 6.59. Also, the cytochrome c release ratio in test [11] came to 1.29. In test [12], this molecule registered an inhibition of aggregation of 62.8%. Besides, the glutamate uptake change in [13] came to 13.8%. In test [14], this molecule displayed an inclusion score of 0. The molecule further displayed an aggregation suppression score in test [15] of 1.29. Further, the inhibition in test [2] was 14.9% (inactive). Besides, in test [3], the red/green cell ratio (normalised) is 0.2 (inactive). For the same molecule, the normalised cell number turned out to be 0.18 in test [3] (setting [24]) and 0.04 in test [3] (setting [25]). In addition, the activity remaining in [4] is 79.3% (inactive).

As a reminder, the viability is a read-out of living cells in per cent, often relative to untreated cells. The inhibition is the change of the read-out against control, counted positive when it falls. For orientation: remaining activity means the signal under treatment as a percentage of the control signal.
